Data on 40 molecules can be found in PubChem BioAssay (NCI).

This is part of a sample that, as a whole, favours compounds with a hit. Of some 83,000 tested, about 20% had one in any assay.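 Growth was measured after 48 h exposure to one concentration of compound in 96-well plates. Values under 10 count as active.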 A number with no mark means an inactive call. Calls of active or inactive are those of the source.

The subject of this assay is A498 renal. Nature of the assay: NCI-60 one-dose screen, 48 h (100 = growth as untreated, 0 = no growth, -100 = all killed). To be noted: 10 µM. On the procedure:
Growth inhibition of the A498 human tumor cell line is measured as a screen for anti-cancer activity. Cells are grown in 96 well plates and exposed to the test compound for 48 hours. Compounds are tested at a single concentration, which is 10^-5 M for most compounds. The reported endpoint is percent growth (GI% or GIPRCNT), where numbers from 0 - 100% represent growth inhibition, and numbers from -100% - 0 represent cell death. For example, a value of 40 represents 60% growth inhibition. A value of 0 means no net growth occurred over the course of the experiment. A value of -40 indicates 40% of cells at the beginning of the experiment died by the end of the experiment. A value of -100 means all cells are dead at the end of the experiment.
NCI-60 Human Tumor Cell Lines Screen was performed using the standard one-dose NCI protocol, which is described in more detail at https://dtp.cancer.gov/discovery_development/nci-60/default.htm.
Compounds with GIPRCNT values below 10 were considered active. Activity score was based on GIPRCNT using the following formula: […]
Score is 0 for GIPRCNT values of 100 or above, 50 for GIPRCNT values of 0, and 100 for GIPRCNT values of -100.
With `COc1ccc(/C(C)=C(\c2ccc(OCCN3CCOCC3)cc2)c2ccc(OC(=O)Cc3ccccc3)cc2)cc1`, the growth was 108%.
As for `CC1[C@H](C)OC(=O)CC(O)CC(O)CC(O)CCC(O)C(O)C[C@]2(O)CC(O)C(C(=O)O)C(CC(OC3O[C@H](C)[C@@H](O)[C@H](N)[C@@H]3O)/C=C/C=C/C=C/C=C/CC/C=C/C=C/[C@H](C)[C@H]1O)O2` (stereo not given in full), the growth is 114%.
Turning to `CCCC[C@H](NC(=O)[C@H]1CCCN1C)C(=O)N(C)[C@H](C[C@@H](OC(C)=O)c1nc(C(=O)N[C@@H](Cc2ccccc2)C[C@H](C)C(=O)OCC)cs1)C(C)C`, the growth is -11.7% (active).
As for `COc1ccc2c(c1)c(-c1nc(-c3c[nH]c4ncccc34)cs1)cn2CCCCN1CCCCC1`, the growth is 58.2%.
As for `ClCCN(CCCl)c1ccc(/C=N\N=C\c2ccc(N(CCCl)CCCl)cc2)cc1`, the growth is 75%.
As for `O=[N+]([O-])c1ccc([Se]C2CCCCC2Cl)c([N+](=O)[O-])c1` (stereo not given), the figure is 29.4%; as for `COC(=O)[C@@H](C)C[C@H](Cc1ccccc1)NC(=O)c1csc([C@@H](C[C@H](C(C)C)N(C)C(=O)[C@@H](NC(=O)[C@H]2CCCCN2C)C2CCCCC2)OC(C)=O)n1`, -10.2% (active).
Regarding `CN1CC(=O)N(O)C1(C)c1cccnc1` (stereo not given), the growth was 97.2%.
Regarding `O=C1C2C(C(=O)[N]1[Hg][c]1cccs1)C1(Cl)C(Cl)=C(Cl)C2(Cl)C1(Cl)Cl` (stereo not given), the growth was 124%.
With `CO[C@H](C(=O)O)[C@@H]1Cc2cc3cc(OC4CC(OC5CC(O)C(O)C(C)O5)C(O)C(C)O4)c(C)c(O)c3c(O)c2C(=O)[C@H]1OC1CC(OC2CC(OC3CC(C)(O)C(O)C(C)O3)C(O)C(C)O2)C(O)C(C)O1` (stereo not given in full) the figure was -55.7% (active); with `Fc1ccc(N2COOC3(OOC2)C2CC4CC(C2)CC3C4)cc1`, 90.1%; with `COc1ccc(C(=O)c2cc(OC)c(OC)c(OC)c2)cc1OC(C)=O`, 49.8%.
Take `Clc1ccc(CSC(Cn2ccnc2)c2ccc(Cl)cc2Cl)cc1` (stereo not given): the growth is 49.2%.
With `COC[C@@H]1C[C@@]2(C)[C@@H](CC[C@@H]3[C@@H]2CC[C@@]2(C)[C@H]3CC[C@]2(C)O)CC1=O` the figure was 111%; with `CCCCCCCCCCCCCCCCCCOc1ccccc1COP(=O)(O)OOCC[N+](C)(C)C`, 52.6%.
As for `CC[C@H](C)[C@H](NC(=O)[C@H]1CCCCN1C)C(=O)N(C)[C@H](C[C@@H](O)c1nc(C(=O)N[C@@H](Cc2ccccc2)C[C@H](C)C(=O)O)cs1)C(C)C`, the figure is 76.2%.
As for `O=C(CCCCCNC1=CC(=O)c2ccccc2C1=O)NCCC[Te]c1ccccc1`, the figure is -57.7% (active); as for `CC[C@H](C)[C@H](NC(=O)N[C@@H](C)c1ccccc1)C(=O)N(C)[C@H](C[C@@H](OC(C)=O)c1nc(C(=O)N[C@@H](Cc2ccccc2)C[C@H](C)C(=O)OC)cs1)C(C)C`, -4.53% (active); as for `C[C@]12C[C@@H](CO)[C@H](O)C[C@@H]1CC[C@@H]1[C@@H]2CC[C@]2(C)[C@@H](O)CC[C@@H]12`, 95.1%.
In the case of `CC(=O)O[C@H]1C(=O)[C@@]2(C)[C@H]([C@H](OC(=O)c3ccccc3)[C@]3(O)C[C@H](OC(=O)[C@H](OC(=O)OC[C@@H]4COC(C)(C)O4)[C@@H](NC(=O)c4ccccc4)c4ccccc4)C(C)=C1C3(C)C)[C@]1(OC(C)=O)CO[C@@H]1C[C@@H]2O`, the growth was 13.4%.
With `CN1CCC(c2c[nH]c3ccccc23)C1` (stereo not given) the figure was 113%.
Regarding `O=C(CC1(O)C(=O)Nc2ccccc21)c1ccc(C(=O)NCC2CCC3(CC2)OOC2(CCCCC2)OO3)cc1` (stereo not given), the growth was 93.7%.
As for `COC(=O)[C@@H](C)C[C@H](Cc1ccccc1)NC(=O)c1nc([C@@H](C[C@H](C(C)C)N(C)C(=O)[C@@H](NC(=O)[C@H]2CCCCN2C)C(C)C)OC(C)=O)sc1C`, the figure is -19.3% (active); as for `COC(=O)[C@@H](C)C[C@H](Cc1ccccc1)NC(=O)c1csc([C@@H](C[C@H](C(C)C)N(C)C(=O)C2(NC(=O)[C@H]3CCCCN3C)CCC2)OC(C)=O)n1`, -2.79% (active); as for `COC(=O)C12CC(NC(=O)c3csc([C@@H](C[C@H](C(C)C)N(C)C(=O)[C@@H](NC(=O)[C@H]4CCCCN4C)C(C)C)OC(C)=O)n3)(C1)C2`, -1.32% (active).
For the molecule `O=C1NC(=O)C(=Cc2cccn2CCCCCn2c3ccccc3c(=O)c3ccccc32)C(=O)N1`, the growth is 104%.
For `COc1cccc2c1c(C(=O)C(=O)Nc1ccn[nH]1)cn2Cc1ccc(F)cc1`, the growth was -72.9% (active).
As for `COc1ccc(/C=C\c2cc(OC)c(OC)c(OC)c2)cc1OCC(=O)Nc1nc2ccc(F)cc2s1`, the growth was 29.5%.
As for `Cc1ccc(Nc2nc3c(s2)C2=CC[C@@H]4[C@H](CC[C@]5(C)C(=O)CC[C@@H]45)[C@@]2(C)CC3)cc1`, the figure is 51.3%; as for `CCCCNC(c1ccc(Cl)cc1)C(O)c1ccc(Cl)cc1` (stereo not given), 57.8%; as for `CC(=O)O[C@H]1CC[C@H]2[C@@H]3CC=C4c5nc(-c6ccccc6)sc5CC[C@]4(C)[C@H]3CC[C@]12C`, 75.2%.
As for `O=[N+]([O-])CC(O)C(Cl)(Cl)Cl` (stereo not given), the figure is 87.3%; as for `COC(=O)[C@@H](C)C[C@H](Cc1ccccc1)NC(=O)c1csc([C@@H](C[C@H](C(C)C)N(C)C(=O)[C@@H](NC(=O)[C@H]2CCCCN2C)c2ccc(F)cc2)OC(C)=O)n1`, -9.07% (active); as for `OCCCCCNC1CCCCC1`, 105%.
With `Clc1cccc(NCOOC2(OOCNc3cccc(Cl)c3)CCCCCC2)c1` the figure was 98.8%; with `CC[C@H](C)[C@H](NC(=O)C12CC(NC(C)=O)(C1)C2)C(=O)N(C)[C@H](C[C@@H](OC(C)=O)c1nc(C(=O)N[C@@H](Cc2ccccc2)C[C@H](C)C(=O)OC)cs1)C(C)C`, -14.8% (active).
On to `C/C(=C\c1ccn(-c2ccc(N)cc2)n1)[C@@H]1C[C@@H]2O[C@]2(C)CCC[C@H](C)[C@H](O)[C@@H](C)C(=O)C(C)(C)[C@@H](O)CC(=O)O1`, for which the growth is -0.818% (active).
With `ClCCN(CCCl)c1ccc(/C=N/Nc2ncnc3nc[nH]c23)cc1` the figure was 98.4%; with `C1CCC([PH+](C2CCCCC2)C2CCCCC2[PH+](C2CCCCC2)C2CCCCC2)CC1.[Au].[CH-]1CCCCC1CC1CCCC[N-]1` (stereo not given), -91.6% (active); with `ClCCN(CCCl)c1ccc(-n2cnc3c(Cl)ncnc32)cc1`, 95.2%.
